Results as given in ChEMBL document CHEMBL1157539, “Thousands of chemical starting points for antimalarial lead identification” (Nature, 2010).

How the values were obtained:
Assay type in all cases: functional
[1] = test system: Plasmodium falciparum; test: GSK_TCMDC: Inhibition of Plasmodium falciparum 3D7 in whole red blood cells, using parasite LDH activity as an index of growth. Test compounds present at 2uM
[2] = test system: Plasmodium falciparum; test: GSK_TCMDC: Inhibition of Plasmodium falciparum Dd2 in whole red blood cells, using parasite LDH activity as an index of growth. Test compounds present at 2uM
[3] = test system: HepG2; test: GSK_TCMDC: Percent inhibition of human HepG2 cell line. Test compounds present at 10uM.

SMILES | Inhibition [1] | Inhibition [2] | Inhibition [3]
NCCCNc1ccc(-c2ccc(NC(=O)Nc3cc(C(F)(F)F)ccc3F)cc2)cn1.O=C(O)C(F)(F)F | 100% | 66% | 0%
Cl.N=C(N)NN=Cc1ccc2c(ccc3ccccc32)c1 | 100% | 68% | 9%
CS(=O)(=O)c1ccc(CNCc2cccc(-c3cccc(-c4nc5ccccc5[nH]4)c3)c2)cc1.O=C(O)C(F)(F)F | 100% | 47% | 3%
Cc1ccccc1C1CCN(C2CCC(NC(=O)c3cc4cc(Cl)ccc4o3)CC2)CC1 (configuration not stated) | 89% | 30% | 22%
O=C(O)C(F)(F)F.O=c1ccc2ccc(F)c3c2n1CC3CN1CCC(NCc2cccc(-c3ccccc3F)c2)CC1 (configuration not stated) | 100% | 6% | 29%
Cl.c1ccc(Cn2nnnc2-c2cccc(Nc3ccnc4cc(-c5nccs5)ccc34)c2)cc1 | 87% | 46% | 51%
COc1cc(NCC(O)CNc2cc(OC)c3ccccc3n2)nc2ccccc12 | 100% | 93% | 42%
O=C(C=Cc1ccc(Cl)c(Cl)c1)NC1CCN(CCc2ccccc2)CC1.O=C(O)C(F)(F)F | 97% | 13% | 6%
COc1cc(C(=O)N2CCOC(CCN3CCC4c5ccccc5CC43)(c3ccc(Cl)c(Cl)c3)C2)cc(OC)c1OC (configuration not stated) | 88% | 82% | 32%
O=c1cc(NCCCNCc2ccc3c(c2)OC(F)(F)O3)[nH]c2ccccc12 | 100% | 94% | 0%
COc1cccc(C2C(C(=O)Nc3ccccc3)=C(C)N=c3sc(=Cc4ccc(O)cc4)c(=O)n32)c1 (configuration not stated) | 97% | 97% | 15%
CCCCCCN1CCN(Cc2cccc(NC(=O)c3ccc(Cl)c(Cl)c3)c2)CC1.O=C(O)C(F)(F)F | 85% | 51% | 31%
COc1ccccc1CCNc1nc(C)cc(N[C@@H](Cc2ccccc2)C(=O)NCc2cccs2)n1.O=C(O)C(F)(F)F | 100% | 73% | 18%
Cl.O=S(=O)(c1ccc(OCc2ccc(Cl)cc2)cc1)c1cc2c(cc1OCc1ccccc1)CCN(CC1CC1)CC2 | 82% | 0% | 19%
Cc1ccc(-c2nnc(Nc3ccc(CC(N)=O)cc3)c3ccccc23)cc1S(=O)(=O)NCC1CCCO1 (configuration not stated) | 83% | 64% | 0%
CN1CCN(CCCN(Cc2cccc(-c3ccc(CNCCc4ccccc4)cc3)c2)C(=O)Nc2ccccc2)CC1.O=C(O)C(F)(F)F | 100% | 91% | 61%
CC(C)N1CCN(C(CN2CCN(CCCOc3ccc4nonc4c3)CC2)c2ccc(F)cc2)CC1.Cl (configuration not stated) | 97% | 40% | 0%

SMILES | Inhibition [1] | Inhibition [2] | Inhibition [3]
CS(=O)(=O)Nc1ccc(-c2ccc3ccnc(N)c3c2)cc1.O=C(O)C(F)(F)F | 85% | 75% | 31%
O=C1C(c2ccccc2)=C(Nc2cccc([N+](=O)[O-])c2)c2ccccc21 | 88% | 88% | 0%
CC(NC(=O)NC1CCC(CCN2CCCc3ccccc32)CC1)c1cccc2ccccc12.O=C(O)C(F)(F)F (configuration not stated) | 90% | 83% | 0%
O=C(NCC(CCN1CCC(c2c[nH]c3ccccc23)CC1)c1ccccc1)Nc1ccc(Cl)c(Cl)c1 (configuration not stated) | 100% | 53% | 46%
CCC(C)(C)C1CCc2[nH]c3ccccc3c(=O)c2C1 (configuration not stated) | 97% | 96% | 16%
Oc1cc(Nc2ccnc3cc(I)ccc23)c(F)cc1Cl | 92% | 77% | 0%
CC(CN1CCN(C)CC1)C(=O)Nc1cccc(-c2cccc(-c3nc4ccccc4[nH]3)c2)c1 (configuration not stated) | 88% | 19% | 23%
Br.CC1CCC2(CC1)N=C(N)N=C(N)N2OCc1ccc(Br)c2ccccc12 (configuration not stated) | 96% | 40% | 46%
COc1ccccc1N1CCN(CCCCNC(=O)c2ccc(NC(=O)c3ccc4ccccc4c3)cc2)CC1 | 97% | 18% | 16%
CCCCNCc1ccc(-c2nc(CN(C(=O)Nc3cc([N+](=O)[O-])ccc3F)C3Cc4ccccc4C3)cs2)cc1.O=C(O)C(F)(F)F | 87% | 13% | 15%
Oc1ccc2[nH]cc(C3CCN(CCCCCCCCCN4CCC(c5c[nH]c6ccc(O)cc56)CC4)CC3)c2c1 | 100% | 2% | 22%
Nc1nc(N)c2cc(S(=O)(=O)c3ccc4ccccc4c3)ccc2n1 | 95% | 51% | 14%
COc1ccc2nc3cc(Cl)ccc3c(NCCCCN3CCNCC3)c2c1.Cl | 100% | 75% | 29%
CN1CCC(NCc2cccc(-c3cccc(-c4nc5cc(C(F)(F)F)ccc5[nH]4)c3)c2)CC1.O=C(O)C(F)(F)F | 100% | 100% | 35%
N=C(N)Nc1nc(-c2cccc(NCCCCCCCCON3C(N)=NC(N)=NC34CCCCC4)c2)cs1.O=C(O)C(F)(F)F | 97% | 42% | 3%
NC(=O)c1cccc(-n2ccc3cc(CNC4Cc5ccccc5C4)ccc32)c1.O=C(O)C(F)(F)F | 88% | 7% | 17%
Cc1cc(=NN=Cc2ccccn2)c2cc(C(F)(F)F)ccc2[nH]1 | 100% | 100% | 0%
